This is a sample that favours compounds with a hit; in the whole collection about 1.9% have one here.
TDP43 rescue = TDP-43 toxicity inhibition in yeast; TDP-43 expressing yeast growth rescue, BacTiter-Glo, 24 h; Potency, µM (titrated, usually from 46.1 µM), inactives show at the highest dose growth rescue (activation), actives largely listed as activators; hit rate 1.8% among 410,000; also: potency is read from the fitted curve at half-maximal effect; % of control where 0% means no effect; nearly all actives have a fitted effect of over 50% in size
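In this qHTS, compounds that restore growth of yeast expressing TDP-43 appear as activators. Cells (OD600=0.02, galactose medium, raffinose-pregrown) are incubated with compound 24 hr at 30 deg C and growth is quantified by BacTiter-Glo.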
LDHA inh = inhibitors of human lactate dehydrogenase A | P00338 | purified LDHA, NADH/diaphorase-resazurin fluorescence; active compounds read low | activity change, % (values are at about 110 or 230 µM) | hit rate 0.15% among 480,000 | AID 1347041; in the data active = activity change below about -30%; inconclusive = mostly about -25% to -30%;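 also: plate controls were DMSO wells for no effect and wells without enzyme for full effect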
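LDH5 2 nM; NADH 0.06 mM, pyruvate 0.2 mM; 200 mM Tris pH 7.4, EDTA, Tween-20; 5 min RT. Detection: diaphorase 0.133 mg/mL + resazurin 37 µM, fluorescence ex540/em590 at 0 and 20 min; normalized to enzyme-free and DMSO wells.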
FUS yeast rescue = FUS proteinopathy suppression in yeast | S. cerevisiae FUS-expressing, growth rescue, OD600, 24 h | Potency, µM (doses to about 76.6 µM), hits mostly activators | hit rate 0.24% among 390,000 | AID 1347120;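 also: potency is read from the fitted curve at half-maximal effect; plate controls were DMSO vehicle for no effect and reference control for full effect; nearly all actives have a fitted effect of over 55% in size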
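Yeast FUS proteinopathy model; galactose-induced FUS (2%), starting OD 0.005. Cpds in dilution series, 24hr, 30C, 99% humidity. Abs 600 nm growth. Pos ctrl CP55940 (top 92uM final); neg ctrl DMSO.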
PTHR1 ag = agonists of human PTHR1 parathyroid hormone receptor. hit rate 0.075% among 410,000. HEK293 GP2 PTHR1 cells, GloSensor cAMP luminescence, 1 h. Potency, µM (titrated, usually from 115 µM), without a hit: at the top dose activation, actives largely listed as activators. Q03431. AID 743266; also: potency is read from the fitted curve at half-maximal effect; nearly all actives have a fitted effect of over 55% in size
Target sequence (Q03431 whole entry, looked up): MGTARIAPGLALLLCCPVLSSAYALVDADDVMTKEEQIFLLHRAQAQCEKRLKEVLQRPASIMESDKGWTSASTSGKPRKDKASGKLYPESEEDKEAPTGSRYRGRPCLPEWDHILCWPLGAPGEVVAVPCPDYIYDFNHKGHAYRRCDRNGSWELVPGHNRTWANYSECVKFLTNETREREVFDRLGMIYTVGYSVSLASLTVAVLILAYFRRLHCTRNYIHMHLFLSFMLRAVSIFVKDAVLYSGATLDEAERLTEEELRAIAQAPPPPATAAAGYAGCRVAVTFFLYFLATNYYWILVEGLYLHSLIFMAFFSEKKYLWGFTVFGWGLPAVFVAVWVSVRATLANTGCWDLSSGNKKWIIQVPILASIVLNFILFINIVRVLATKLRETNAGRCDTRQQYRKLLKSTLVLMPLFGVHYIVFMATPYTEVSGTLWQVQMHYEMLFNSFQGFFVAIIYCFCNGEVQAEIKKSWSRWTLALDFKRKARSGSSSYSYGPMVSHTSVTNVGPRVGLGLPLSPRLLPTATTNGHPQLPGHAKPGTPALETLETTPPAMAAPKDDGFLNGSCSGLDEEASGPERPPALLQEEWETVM
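HEK-293-derived GP2 cells expressing PTHR1 and a GloSensor cAMP reporter, 3,000/well, plated overnight, given luciferin plus IBMX (each 0.5 mM as added) for 1 h at 37 °C, then compound for 1 h at 37 °C. Luminescence was read after 15 min at room temperature.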
Abeta yeast res = compounds reversing amyloid beta toxicity in yeast | yeast expressing A-beta42, growth rescue, OD600, 48 h; response scale: 0% DMSO, 100% iron-clioquinol control | Potency, µM (highest dose often 46.1 µM), actives largely listed as activators | AID 1347071 | hit rate 0.063% among 410,000; also: potency is read from the fitted curve at half-maximal effect; nearly all actives have a fitted effect of over 55% in size
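Yeast A-beta toxicity model in growth medium with pinned compounds, 48 h at 30 C; growth read as absorbance at 600 nm. Normalized to FeCl3/clioquinol equimolar mix (positive) and DMSO (negative).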
aSyn rescue = inhibitors of alpha-synuclein toxicity in yeast. Yeast expressing alpha-synuclein, growth rescue, BacTiter-Glo, 24 h. Potency, µM (doses to about 46.1 µM), without a hit: at the highest dose growth rescue (activation), usual class: activators. hit rate 0.14% among 370,000; also: potency is read from the fitted curve at half-maximal effect; % of control where 0% means no effect; nearly all actives have a fitted effect of over 65% in size
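Readout is rescue of growth in alpha-synuclein-expressing yeast, so inhibitors of toxicity appear as activators. Growth after 24 hr at 30 deg C in galactose medium is quantified by luminescence.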
An asterisk follows results filed as active; i = inactive; ? = inconclusive; · = no result given; ! = a repeat was not active; [ ] = dose if it differs, or a comment. Unless noted, calls follow the shape of the dose curve; as a rule, active = well fitted curve in the direction sought with a large enough effect; inconclusive = small, poorly fitted or top-dose-only effect, or another doubt; inactive = no such curve, though single readings can be large; an effect the other way counts as inactive or inconclusive.

SMILES	TDP43 rescue	LDHA inh	FUS yeast rescue	PTHR1 ag	Abeta yeast res	aSyn rescue
CC(=O)Nc1nc(-c2ccc(Cl)cc2)nc(C)c1C(C)=O	35µM*	0	i	-34%[57.5 µM]	i	0%
CCN(CC)C(=O)[C@H]1CC(CC(=O)NCC23CC4CC(CC(C4)C2)C3)C(=O)N2CCc3c([nH]c4ccccc34)[C@]12C (stereo not given in full)	28µM*	6	i	i	i	?
Cc1cc(OCC(=O)N2CCC(c3nc4ccccc4o3)CC2)ccc1C(C)C	·	6	·	·	·	·
CC1CN(C2CCN(S(=O)(=O)c3ccccc3)CC2)CC(C)O1 (stereo not given)	-4%	-32*	i	5%[57.5 µM]	i	-1%
C/C(=N\NC(=O)COc1ccccc1-c1ccccc1)c1ccccn1	?	-4	i	-21%	i	18µM*
O=S(=O)(NCC1(c2ccccc2)CC1)c1ccc(Cl)cc1	·	-12	·	·	·	·
Cc1c(C(=O)c2ccc3c(c2)OCO3)ccc2c1OCO2	18µM*	-1	·	-3%	i	5%
O=C(O)c1ccc(N/N=C/c2cccc(F)c2)cc1	-5%	-6	i	-1%	i	0%
CCOc1ccc(Nc2ncnc3c2nc2n3CCCC2)cc1	?	-5	i	-16%	i	·
COc1ccc(-n2cc(C(=O)NCCc3ccc(C)cc3)c3ccccc3c2=O)cc1	18µM*	-5	i	-25%	i	·
CN1CCCCC1=NCCn1cnc2c1c(=O)n(C)c(=O)n2C	·	4	·	·	·	·
Cc1cccc(C(=O)NC(=S)N2CCc3ccccc3C2)c1	20µM*	-3	i	-10%	?	-2%
O=C(NC(=S)Nc1ccccc1Cl)C1CC1	10µM*	-17	i	-2%	i	-19%
C#CCOc1ccc2c(C)cc(=O)oc2c1	20µM*	-2	i	-11%	i	0%
COc1ccccc1-c1cc(C(=O)Nc2c(C)nn(Cc3ccc(C)cc3)c2C)no1	·	-12	·	·	·	·
CNC(=O)c1ccc(CNCc2ccco2)cc1	·	2	·	·	·	·
CN(CC(=O)Nc1c(Cl)cccc1Cl)C(=O)c1cccc(-n2cccc2)c1	-12%	-37*!	i	i	i	-2%
O=S(=O)(N=C(NS(=O)(=O)c1ccc(Cl)cc1)c1ccccc1)c1ccc(Cl)cc1	11µM*	-9	i	i	i	-2%
COc1ccccc1NC(=O)c1c(C)nn(-c2ccccc2)c1Cl	25µM*	0	i	-13%	i	0%
O=C(CC12CC3CC(CC(Br)(C3)C1)C2)NC1CCCC(C(F)(F)F)C1 (stereo not given)	·	-1	·	·	·	·
Oc1ccc(CNc2ccccc2Br)c2cccnc12	·	23	18µM*	·	·	·
CCOc1ccccc1C(=O)NCc1nc2cccnc2n1Cc1ccc(C)cc1	16µM*	-7	i	-28%	i	·
O=[N+]([O-])c1ccc(CNc2ccc(F)cc2)s1	13µM*	0	i	-4%	?	3%
CCCCn1c(=O)[nH]c(=O)c2c1nc(CCc1ccccc1)c(=O)n2C	·	3	·	·	·	·
CCCCc1ccc(NC(=O)CC(C)C)cc1	11µM*	0	i	-5%	i	0%
SMILES	TDP43 rescue	LDHA inh	FUS yeast rescue	PTHR1 ag	Abeta yeast res	aSyn rescue
CCOC(=O)Cn1c2ccccc2c2nc(C)sc21	11%	-3	i	i	i	-1%
O=C(NCc1ccco1)c1cccc2c(-c3ccc(F)c(F)c3)coc12	14µM*	-12	i	-39%	i	1%
Cc1cc(C)c2oc(-c3cccc(N)c3)nc2c1	11µM*	-14	i	-8%	i	7%
Cc1ccc(-c2cn3ccccc3n2)c(C)c1	·	6	·	·	·	·
O=C(Nc1ccccc1Sc1ccccc1)c1ccc(F)cc1	15%	-12	i	-15%	14µM*	-9%
CNc1c(NC(=O)NCC(C)C)c(=O)oc2ccccc12	·	9	·	·	·	·
CC(Sc1nnc(-c2ccccc2F)n1C(C)C)C(=O)Nc1nccs1 (stereo not given)	·	8	·	·	·	·
CCc1cc(=O)n(CC(=O)Nc2ccccc2C)c(-n2nc(C)cc2C)n1	·	6	·	·	·	·
Cc1n[nH]c(C)c1NC(=O)CN1CCN(S(=O)(=O)c2ccc(C(F)(F)F)cc2)CC1	-4%	-37*	i	-10%	i	8%
COc1ccc(/C=C/C(=O)c2ccc3c(c2)OCCO3)cc1[N+](=O)[O-]	13µM*	1	i	-15%[57.5 µM]	i	0%
N/C(Cc1ccc([N+](=O)[O-])cc1)=N\OC(=O)c1ccc2ccccc2c1	11µM*	-19	i	-24%[57.5 µM]	i	-33%
CCCCOc1ccc2c(C)cc(=O)oc2c1C	·	10	·	·	·	·
CCCCC(c1nnnn1CC1CCCO1)N1CCN(c2cc(Cl)ccc2C)CC1 (stereo not given)	18µM*	5	·	-25%	i	-14%
CCCNc1c(NC(=O)Nc2ccccc2OCC)c(=O)oc2ccccc12	·	-30*	·	·	·	·
Cc1ccc(-c2nc(N)sc2CC(=O)OCC(=O)Nc2ccc(C)c(C)c2)cc1	·	0	·	·	·	·
CC(SC(c1ccccc1)c1ccccc1)C(=O)NC(C)(C)C (stereo not given)	·	10	·	·	·	·
Cc1cc2nc(-c3ccco3)c(Cc3cccc(Cl)c3)n2c(C)c1Br	13µM*	4	i	-74%	i	2%
COC(=O)c1sc(NC(=O)COc2c(C)cc(C)cc2C)nc1C	·	0	·	·	·	·
CC(=O)c1c(C)c(C)cc(C)c1C	·	0	·	·	·	·
CCOc1ccc(C(=O)Nc2ccc3oc(=O)ccc3c2)cc1OC	·	0	·	·	·	·
CC(C)Sc1nc(N)nc(-c2cccs2)c1C#N	18µM*	-5	i	-31%	i[9.22 µM]	0%
O=C(OCc1nc2ccccc2o1)c1cccc(S(=O)(=O)NCc2ccccc2)c1	·	9	·	·	·	·

Compound activity: PubChem, National Center for Advancing Translational Sciences (NCATS)
